Experimental findings from PubChem BioAssay are described below.

A number with no mark means an inactive call. For some of these results: Potency and affinity values are given separately. The source made the active and inactive calls. Unless noted, the rule behind the calls is not given here.

A short description of experiment [1]: antimalarial activity against Dd2 strain (AID 2302;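 active = growth inhibition above 50% at the single 2 µM test dose, taken to imply half-maximal potency below 2 µM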;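 note: 0% = DMSO untreated growth and 100% = chloroquine plus artemisinin killed control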). The settings on record: P. falciparum Dd2 in RBCs, LDH growth readout, 72 h; at 2 µM; active compounds read high.
Experiment [2] in a line: human hepatoma cell viability loss – ATP luminescence, cytotoxicity control for P. falciparum antimalarial project, primary screen (AID 2303;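 active = inhibition above 50%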;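 note: 0% = DMSO wells and 100% = digitonin-killed cells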). To be noted: HepG2 viability, 24-48 h, at 10 µM, active compounds read high.
The target of experiment [3] is L-lactate dehydrogenase (Plasmodium falciparum (isolate CDC / Honduras)) (UniProt Q27743). The experiment is described as follows: PfLDH activity inhibition – cell lysate, 3D7 strain, counter-screen for P. falciparum growth inhibition project (AID 2304).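 Note: 0% = vehicle and 100% = reference inhibitor.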 To be noted: P. falciparum 3D7 crude extract, LDH APAD/NBT absorbance; at 2 µM; active compounds read high. For orientation: A counterscreen serves to expose hits that act by an unwanted route or on another target.
Sequence of L-lactate dehydrogenase (Plasmodium falciparum (isolate CDC / Honduras)) (Q27743 whole entry, looked up): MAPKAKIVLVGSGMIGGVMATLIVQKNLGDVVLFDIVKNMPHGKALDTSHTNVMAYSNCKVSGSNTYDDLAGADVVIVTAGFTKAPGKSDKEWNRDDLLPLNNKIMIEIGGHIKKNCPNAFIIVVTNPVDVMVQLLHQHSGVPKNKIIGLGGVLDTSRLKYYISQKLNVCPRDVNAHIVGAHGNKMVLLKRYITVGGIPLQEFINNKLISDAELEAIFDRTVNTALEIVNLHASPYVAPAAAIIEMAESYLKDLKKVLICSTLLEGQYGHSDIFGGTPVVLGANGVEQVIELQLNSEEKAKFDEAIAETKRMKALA

Experiment [4] in a line: inhibition of 3D7 malaria parasite growth – strain 3D7 (AID 2306).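 Note: 0% = DMSO wells and 100% = chloroquine plus artemisinin control wells.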 To be noted: P. falciparum 3D7 erythrocytic growth, LDH absorbance, 72 h; at 2 µM; active compounds read high.
Experiment [5] concerns the target Calcium-dependent protein kinase 1 (Plasmodium falciparum (isolate 3D7)) (UniProt P62344). Briefly: PfCDPK1 kinase inhibitors, biochemical, TCAMS library (AID 1159585; cut-off not given, nearly all actives have IC50 up to about 0.98 µM;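 note: inhibitors leave more ATP so luminescence rises with inhibition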). The settings on record: recombinant PfCDPK1, Kinase-Glo ATP depletion luminescence.
Experiment [6] addresses Plasmodium falciparum protein kinase 6 (PK6, PF3D7_1337100) (UniProt Q8IDW1). Briefly: PfPK6 kinase inhibitors, biochemical, TCAMS library (AID 1159586). The settings on record: recombinant PfPK6, Kinase-Glo ATP depletion luminescence. (In general: Kinase-Glo measures the ATP left after a reaction by luminescence.)
Experiment [7] addresses Protein kinase 7 (PK7), Plasmodium falciparum 3D7 (PF3D7_0213400) (UniProt Q7YTF7). The experiment is described as follows: inhibition of Plasmodium PK7 catalytic activity – biochemical, TCAMS antimalarial set, Kinase-Glo luminescence (AID 1159587). The settings on record: recombinant PfPK7, Kinase-Glo ATP depletion luminescence.
The target in experiment [8] is Calcium-dependent protein kinase 4 (Plasmodium falciparum (isolate 3D7)) (UniProt Q8IBS5). Briefly: PfCDPK4 kinase inhibitors, biochemical, TCAMS library (AID 1159588; cut-off not given, nearly all actives have IC50 up to about 0.91 µM). To be noted: recombinant PfCDPK4, Kinase-Glo ATP depletion luminescence.
Sequence of Calcium-dependent protein kinase 4 (Plasmodium falciparum (isolate 3D7)) (Q8IBS5 whole entry, looked up): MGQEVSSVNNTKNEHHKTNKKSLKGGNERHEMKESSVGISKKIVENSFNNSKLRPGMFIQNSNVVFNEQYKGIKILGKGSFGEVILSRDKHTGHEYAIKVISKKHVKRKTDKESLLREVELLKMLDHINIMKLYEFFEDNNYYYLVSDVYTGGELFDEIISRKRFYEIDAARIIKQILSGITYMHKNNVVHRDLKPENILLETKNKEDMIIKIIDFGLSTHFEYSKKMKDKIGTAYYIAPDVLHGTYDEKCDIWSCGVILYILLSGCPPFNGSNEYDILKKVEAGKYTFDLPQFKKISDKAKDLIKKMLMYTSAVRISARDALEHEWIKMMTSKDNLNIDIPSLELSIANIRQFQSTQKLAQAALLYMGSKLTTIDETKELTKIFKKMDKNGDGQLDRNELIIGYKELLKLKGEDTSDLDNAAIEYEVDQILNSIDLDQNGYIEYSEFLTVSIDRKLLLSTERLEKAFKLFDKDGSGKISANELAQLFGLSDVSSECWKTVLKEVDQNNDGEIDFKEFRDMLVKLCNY

Sequence of Plasmodium falciparum protein kinase 6 (PK6, PF3D7_1337100) (Q8IDW1 1-305): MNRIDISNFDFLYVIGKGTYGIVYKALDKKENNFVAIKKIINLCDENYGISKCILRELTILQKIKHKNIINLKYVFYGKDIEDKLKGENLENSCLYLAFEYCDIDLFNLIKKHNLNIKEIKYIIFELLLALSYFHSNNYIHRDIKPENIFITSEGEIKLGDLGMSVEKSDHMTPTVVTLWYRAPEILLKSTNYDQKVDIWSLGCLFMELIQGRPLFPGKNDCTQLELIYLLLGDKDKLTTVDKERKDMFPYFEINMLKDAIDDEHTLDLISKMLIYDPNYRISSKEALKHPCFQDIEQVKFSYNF
Sequence of Protein kinase 7 (PK7), Plasmodium falciparum 3D7 (PF3D7_0213400) (Q7YTF7 1-343): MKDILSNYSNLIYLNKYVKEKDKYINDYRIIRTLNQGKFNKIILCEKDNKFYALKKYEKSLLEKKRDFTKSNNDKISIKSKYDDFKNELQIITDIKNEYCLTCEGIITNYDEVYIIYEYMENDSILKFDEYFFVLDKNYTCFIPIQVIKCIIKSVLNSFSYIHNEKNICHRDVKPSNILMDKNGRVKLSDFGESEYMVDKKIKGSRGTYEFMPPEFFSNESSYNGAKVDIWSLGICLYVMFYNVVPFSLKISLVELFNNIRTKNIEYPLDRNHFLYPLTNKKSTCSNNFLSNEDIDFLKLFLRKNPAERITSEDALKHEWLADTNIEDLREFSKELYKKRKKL
Sequence of Calcium-dependent protein kinase 1 (Plasmodium falciparum (isolate 3D7)) (P62344 whole entry, looked up): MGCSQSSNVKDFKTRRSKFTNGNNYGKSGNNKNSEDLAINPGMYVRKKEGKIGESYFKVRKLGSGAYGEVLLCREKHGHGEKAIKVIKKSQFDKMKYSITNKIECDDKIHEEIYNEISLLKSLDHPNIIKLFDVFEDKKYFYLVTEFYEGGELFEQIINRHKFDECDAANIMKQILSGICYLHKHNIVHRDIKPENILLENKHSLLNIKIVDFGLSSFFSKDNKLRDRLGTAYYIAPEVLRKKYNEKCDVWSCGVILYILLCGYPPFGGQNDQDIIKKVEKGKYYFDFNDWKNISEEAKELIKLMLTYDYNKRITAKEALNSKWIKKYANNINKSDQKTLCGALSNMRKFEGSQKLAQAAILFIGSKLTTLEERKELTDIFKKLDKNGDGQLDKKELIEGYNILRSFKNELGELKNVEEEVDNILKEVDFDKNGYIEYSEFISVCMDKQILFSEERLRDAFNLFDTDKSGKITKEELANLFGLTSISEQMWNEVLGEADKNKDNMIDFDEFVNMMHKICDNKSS

The term inhibition denotes the change of the read-out against control, counted positive when it falls. Turning to `O=c1c(NCCCN(Cc2ccc(F)cc2)c2ccccn2)c(NCc2ccncc2)c1=O`, the growth inhibition in experiment [1] is 95% (active); in experiment [4], 101% (active). Also, the values for the inhibition in experiment [2] and in experiment [3] were 30% and 3%, respectively. Moreover, the result in experiment [5], in experiment [6], in experiment [7] and in experiment [8] was inactive.

Turning to `COc1cccc(CN2Cc3ccccc3OC3(CCN(Cc4c[nH]c5cnccc45)CC3)C2)c1`, the growth inhibition in experiment [1] and in experiment [4] was 83% (active) throughout. Besides, the inhibition is 39% in experiment [2] and -3% in experiment [3]. Moreover, the result in experiment [5], in experiment [6], in experiment [7] and in experiment [8] was inactive.

For `COc1cc2nc(N3CCC(CNCc4ccc(-c5ccc(C(F)(F)F)cc5)cc4)CC3)nc(N)c2cc1OC`, the figures for the growth inhibition in experiment [1] and in experiment [4] were 100% (active) and 99% (active), respectively. Besides, the inhibition is 99% (active) in experiment [2] and -4% in experiment [3]. In addition, the outcome in experiment [5], in experiment [6], in experiment [7] and in experiment [8] was inactive.

Consider `COc1ccc2nccc([C@@H](O)CN3CCC(NCc4ccc5sc(=O)[nH]c5c4)CC3)c2c1`, for which the growth inhibition in experiment [1] is -3%; in experiment [4], 98% (active). Further, the inhibition is 1% in experiment [2] and -3% in experiment [3]. The result in experiment [5], in experiment [6], in experiment [7] and in experiment [8] was inactive.

Consider `N#Cc1ccc(N2C[C@@H](OCc3ccccc3)C[C@H]2C(=O)NCCC(c2ccccc2)c2ccccc2)c2ccccc12`, for which the growth inhibition is 96% (active) in experiment [1] and 93% (active) in experiment [4]. For the same compound, the inhibition in experiment [2] was 11%; in experiment [3] it was -6%. The outcome in experiment [5], in experiment [6], in experiment [7] and in experiment [8] was inactive.

For `COc1cccc(C(=O)NC(NC(=S)Nc2ccc(OC)cc2[N+](=O)[O-])C(Cl)(Cl)Cl)c1` (stereo not given), the growth inhibition in experiment [1] is 49%; in experiment [4], 99% (active). Besides, the inhibition in experiment [2] was 9%; in experiment [3], -2%. In addition, the result in experiment [5], in experiment [6], in experiment [7] and in experiment [8] was inactive.

As for `N=c1c2c(n(Cc3cccc(Cl)c3)c3c1CCC3)CCCC2`, the growth inhibition was 86% (active) in experiment [1] and 97% (active) in experiment [4]. For the same compound, the inhibition was -5% in experiment [2] and -1% in experiment [3]. For the same compound, the result in experiment [5], in experiment [6], in experiment [7] and in experiment [8] was inactive.

Turning to `OCCCCCCN=Cc1[nH]c(=S)sc1O`, the growth inhibition is 1% in experiment [1] and 91% (active) in experiment [4]. The inhibition in experiment [2] was 7%; in experiment [3], 4%. The outcome in experiment [5], in experiment [6], in experiment [7] and in experiment [8] was inactive.

In the case of `O=C(NC1CCCCC1)N(Cc1cccc(-c2cccc(CNC3CCCC3)c2)c1)C1CCN(Cc2ccccc2)CC1`, the growth inhibition in experiment [1] is 90% (active); in experiment [4] it was 96% (active). The inhibition is 64% (active) in experiment [2] and -7% in experiment [3]. For the same compound, the result in experiment [5], in experiment [6], in experiment [7] and in experiment [8] was inactive.

`Cc1cc(N2Cc3ccccc3C2)nc(Nc2cccc(C#N)c2)n1`: the growth inhibition in experiment [1] is 97% (active); in experiment [4], 100% (active). For the same compound, the inhibition in experiment [2] is 6%; in experiment [3], -2%. Besides, the outcome in experiment [5], in experiment [6], in experiment [7] and in experiment [8] was inactive.

Turning to `COCC(C)n1c(C)cc(C(=O)CSc2nnc(Nc3ccccc3)s2)c1C` (stereo not given), the growth inhibition in experiment [1] is 98% (active); in experiment [4] it was 97% (active). Moreover, the figures for the inhibition in experiment [2] and in experiment [3] were -5% and -6%, respectively. The result in experiment [5], in experiment [6], in experiment [7] and in experiment [8] was inactive.

Regarding `O=C(Cc1cccc(Cl)c1)Nc1ccc(N2CCC(NCc3ccc4ncccc4c3)CC2)cc1`, the growth inhibition in experiment [1] is 8%; in experiment [4] it was 81% (active). The inhibition in experiment [2] is 10%; in experiment [3] it was -1%. The outcome in experiment [5], in experiment [6], in experiment [7] and in experiment [8] was inactive.

Consider `COc1cccc(CCN(Cc2ccccc2-c2ccc(CNC3CC(C)(C)NC(C)(C)C3)cc2)C(=O)NC2CCCCC2)c1`, for which the growth inhibition in experiment [1] was 99% (active); in experiment [4], 103% (active). The values for the inhibition in experiment [2] and in experiment [3] were 97% (active) and -1%, respectively. The result in experiment [5], in experiment [6], in experiment [7] and in experiment [8] was inactive.

Take `NCCCN(Cc1ccc(Cl)c(Cl)c1)C(=O)Nc1ccc(Cl)c(Cl)c1`: the figures for the growth inhibition in experiment [1] and in experiment [4] were 41% and 93% (active), respectively. Moreover, the inhibition is 100% (active) in experiment [2] and -2% in experiment [3]. The result in experiment [5], in experiment [6], in experiment [7] and in experiment [8] was inactive.

Take `O=C(Nc1ccc(Cl)cc1)Nc1ccc(-c2csc(-c3nc4ccccc4[nH]3)c2)cc1`: the results for the growth inhibition in experiment [1] and in experiment [4] were 40% and 90% (active), respectively. The inhibition was 59% (active) in experiment [2] and -4% in experiment [3]. Further, the result in experiment [5], in experiment [6], in experiment [7] and in experiment [8] was inactive.

With `N#Cc1ccc(CN2CCC(Oc3ccc(NC(=O)c4ccco4)cc3Cl)CC2)cc1`, the growth inhibition in experiment [1] was 96% (active); in experiment [4], 95% (active). Moreover, the inhibition is 7% in experiment [2] and 6% in experiment [3]. The result in experiment [5], in experiment [6], in experiment [7] and in experiment [8] was inactive.

For the compound `O=C(/C=C/c1ccc(Cl)c(Cl)c1)N1CCC(CN2CCC(c3c[nH]c4ccncc34)CC2)CC1`, the growth inhibition in experiment [1] was 72% (active); in experiment [4], 101% (active). For the same compound, the inhibition in experiment [2] was 44%; in experiment [3], 0%. The result in experiment [5], in experiment [6], in experiment [7] and in experiment [8] was inactive.

As to `Cc1ccc(CN2CCCN(Cc3ccc(C(=O)Nc4ccc(Cl)cc4)cc3)CC2)s1`, the values for the growth inhibition in experiment [1] and in experiment [4] were 5% and 85% (active), respectively. In addition, the inhibition was 53% (active) in experiment [2] and 3% in experiment [3]. Besides, the outcome in experiment [5], in experiment [6], in experiment [7] and in experiment [8] was inactive.

With `O=C(NC1CCN(Cc2ccc(F)cc2)CC1)c1ccc(-c2cccc(C(F)(F)F)c2)s1`, the growth inhibition in experiment [1] is 11%; in experiment [4] it was 83% (active). The figures for the inhibition in experiment [2] and in experiment [3] were 88% (active) and 4%, respectively. The result in experiment [5], in experiment [6], in experiment [7] and in experiment [8] was inactive.

`CCCCOc1ccc(C(=O)C(CCC(CNC(C)(C)C)C(=O)c2ccc(OCCCC)cc2)CNC(C)(C)C)cc1` (stereo not given): the growth inhibition in experiment [1] was 92% (active); in experiment [4], 94% (active). Also, the inhibition in experiment [2] is 100% (active); in experiment [3] it was 1%. The outcome in experiment [5], in experiment [6], in experiment [7] and in experiment [8] was inactive.
